Data from PubChem BioAssay (Tox21).
Values joined by “and” are separate entries in the source; they are usually repeats but may differ in a detail not shown here. Equal values may be shown once. Results filed as inconclusive are left out. Active and inactive are the calls of the source. Unless noted, calls come from the whole dose curve; as a rule, active = well fitted curve in the direction sought with a large enough effect in the repeat runs; inconclusive = weak or mixed curves; inactive = no such curve, though single readings can be large; an effect the other way counts as inactive or inconclusive.

Legend:
[1] = qHTS assay to identify small molecule antagonists of the androgen receptor (AR) signaling pathway using the MDA cell line in the presence of 0.5 nM R1881 - cell viability counter screen (AID 1259242); note: nearly all actives have a fitted effect of over 45% in size
Procedure, shortened: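 R1881 at 0.5 nM final stimulated MDA-kb2 cells during 16 hr compound treatment at 37C. Cytotoxicity read: CellTiter-Fluor fluorescence after 30 min.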

[2] = biological target: Estrogen receptor (Homo sapiens) (UniProt P03372); assay: qHTS assay to identify small molecule antagonists of the estrogen receptor alpha (ER-alpha) signaling pathway using the BG1 cell line in the presence of 0.1 nM 17-beta-estradiol (AID 1259244); note: nearly all actives have a fitted effect of over 50% in size
Procedure, shortened: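 VM7Luc4E2; 4xERE-luciferase; 0.1 nM E2 final; 22 h co-incubation, 37C; ONE-Glo luminescence after 30 min at room temperature.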

[3] = qHTS assay to identify small molecule HDAC inhibitors (AID 1259364); note: potency is the fitted concentration of half-maximal effect;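 note: wild-type HCT-116 cells with endogenous class I/II HDAC activity; nearly all actives have a fitted effect of over 45% in size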
Procedure, shortened: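 Relative class I and II HDAC activity is taken from the luminogenic signal in HCT-116 cells, with compound exposure 2 hr and reagent development 30 min at room temperature.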

[4] = qHTS assay to identify small molecule HDAC inhibitors - cell viability counter screen (AID 1259365); note: series mostly up to about 92 µM; nearly all actives have a fitted effect of over 50% in size
Procedure, shortened: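 HCT-116 (wild type), 1,500 cells/well, overnight 37C/5% CO2; compound in DMSO 2hr; CellTiter-Glo 30min RT; luminescence read.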

[5] = qHTS assay to identify small molecule agonists of the sonic hedgehog signaling (Shh) pathway - cell viability counter screen (AID 1259366); note: nearly all actives have a fitted effect of over 50% in size
Procedure, shortened: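 CellTiter-Fluor fluorescence read-out, 1 hr at 37C, added after 23hr compound exposure. Cells: 3T3 Gli1-Luc, an NIH/3T3 clone with stably integrated Gli1-Luc reporter, plated 4hr before compound.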

[6] = qHTS assay to identify small molecule antagonists of the sonic hedgehog signaling (Shh) pathway - cell viability counter screen (AID 1259367); note: nearly all actives have a fitted effect of over 55% in size; note: potency is the fitted concentration of half-maximal effect
Procedure, shortened: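 Cells: 3T3 Gli1-Luc, 2,000/well, 4 hr pre-incubation. Compounds in DMSO, then conditioned medium. Incubation 24 hr, 37C, 5% CO2. CellTiter-Fluor at 23 hr, 1 hr, fluorescence.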

[7] = qHTS assay to identify small molecule agonists of the sonic hedgehog signaling (Shh) pathway (AID 1259368; calls by dose curve;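 note: NIH/3T3-derived 3T3Gli1-Luc cells carrying a stable Gli1-driven firefly luciferase reporter; series mostly up to about 92 µM; nearly all actives have a fitted effect of over 15% in size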)
Procedure, shortened: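 Mouse fibroblast (NIH/3T3) reporter cells with stably integrated Gli1-Luc were treated 24 hr with compound; firefly luciferase luminescence served as the read-out.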

[8] = qHTS assay to identify small molecule antagonists of the sonic hedgehog signaling (Shh) pathway (AID 1259369; calls by dose curve; note: nearly all actives have a fitted effect of over 45% in size; note: potency is the fitted concentration of half-maximal effect)
Procedure, shortened: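 Conditioned medium drives Shh signalling in 3T3Gli1-Luc cells; compounds in DMSO co-applied, 24hr at 37 C, then luciferase luminescence.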

Measured: Potency

Chain of Estrogen receptor (Homo sapiens) (P03372 whole entry, looked up): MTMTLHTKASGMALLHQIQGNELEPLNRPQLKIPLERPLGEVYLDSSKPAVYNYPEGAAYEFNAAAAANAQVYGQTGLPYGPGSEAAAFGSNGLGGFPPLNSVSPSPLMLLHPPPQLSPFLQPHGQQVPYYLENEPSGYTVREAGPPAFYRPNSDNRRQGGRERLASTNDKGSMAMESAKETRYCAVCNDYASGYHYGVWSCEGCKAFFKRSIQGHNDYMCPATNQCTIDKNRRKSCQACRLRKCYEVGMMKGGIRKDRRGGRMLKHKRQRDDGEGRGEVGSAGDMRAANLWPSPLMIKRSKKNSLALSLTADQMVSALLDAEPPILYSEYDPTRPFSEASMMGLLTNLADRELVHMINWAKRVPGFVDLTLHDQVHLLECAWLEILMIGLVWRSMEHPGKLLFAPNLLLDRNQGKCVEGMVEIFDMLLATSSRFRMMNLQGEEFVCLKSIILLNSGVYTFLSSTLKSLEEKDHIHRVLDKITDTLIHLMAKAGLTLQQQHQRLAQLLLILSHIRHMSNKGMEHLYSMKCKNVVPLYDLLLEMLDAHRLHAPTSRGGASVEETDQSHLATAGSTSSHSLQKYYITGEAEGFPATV

CCc1ccccc1N
inactive: all assays above

COc1cc(CC(C)N)c(OC)cc1Br (stereo not given)
active: [8] 15.9 µM
inactive: all other assays above

C1CS1
inactive: all assays above

COc1ccc(C(O)(c2cncnc2)C2CC2)cc1 (stereo not given)
not listed: [5]
inactive: all other assays above

SCc1ccccc1
not listed: [5]
inactive: all other assays above

CC(C)OC(=O)Cc1ccccc1
inactive: all assays above

O=C(Cc1ccccc1)c1ccccc1
active: [3] 27.3 µM
not listed: [5]
inactive: all other assays above

Clc1ccccc1
active: [6] 26.9 µM | [8] 0.479 µM
not listed: [5]
inactive: all other assays above

CCCCC#N
inactive: all assays above

NNCCO
inactive: all assays above

O=C=NC1CCCCC1
inactive: all assays above

O=S(=O)(Cl)Cl
inactive: all assays above

Cc1nnc(-c2ccccc2)c(=O)n1N
inactive: all assays above

C1CCNCC1
inactive: all assays above

CCNC(=O)NC(=O)/C(C#N)=N/OC
inactive: all assays above

CC(C)c1ccc(OP(=O)(Oc2ccc(C(C)C)cc2)Oc2ccc(C(C)C)cc2)cc1
active: [8] 13.8 µM and 12.2 µM and 15.3 µM
not listed: [5]
inactive: all other assays above

CCSCc1ccccc1OC(=O)NC
not listed: [5]
inactive: all other assays above

CC(C)c1ccc(NC(=O)N(C)C)cc1
active: [3] 24.3 µM
inactive: all other assays above

CC(C)(c1ccccc1)c1cc(-n2nc3ccccc3n2)c(O)c(C(C)(C)c2ccccc2)c1
inactive: all assays above

CCOC(=O)c1cn2nc(OP(=S)(OCC)OCC)cc2nc1C
not listed: [5] | [8]
inactive: all other assays above

CCOP(=S)(OCC)SCSc1cc(Cl)ccc1Cl
not listed: [5]
inactive: all other assays above

NC(=O)CF
inactive: all assays above

CCC(C)Cl (stereo not given)
inactive: all assays above

O=C(O)C(F)(F)C(F)(F)C(F)(F)C(F)(F)C(F)(F)F
inactive: all assays above

Cc1nc(N(C)C)nc(OC(=O)N(C)C)c1C
not listed: [5]
inactive: all other assays above

OCCSSCCO
inactive: all assays above

CCC(C)(C)O
not listed: [5]
inactive: all other assays above

O=[N+]([O-])c1cc(Cl)c(Cl)cc1Cl
not listed: [5]
inactive: all other assays above

CCOP(=S)(OCC)Oc1ccc(S(C)=O)cc1 (stereo not given)
inactive: all assays above
